Drawing on PubChem BioAssay (NCI), this text covers growth inhibition for 30 compounds.

The panel holds about 79,000 compounds, 15% with a hit somewhere; the sample as a whole holds those more often. Unmarked numbers belong to inactive results. Active and inactive are the calls of the source. Cut-off read from the data, not from the text of the source: active = growth inhibition above about 70%; inactive = the rest.

A short description of assay [1]: NCI Yeast Anticancer Drug Screen. Data for the rad50 strain (AID 155).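 Note: 0% = growth of vehicle-only cultures of the same strain.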 Conditions: S. cerevisiae rad50 strain growth inhibition; at 50.0 µM; active compounds read high. The essentials: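 Relative growth inhibition (compound vs vehicle) was measured in yeast with a defined repair-gene alteration.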
Assay [2] in a line: NCI Yeast Anticancer Drug Screen. Data for the mec2-1 strain (AID 157). The following applies: S. cerevisiae mec2-1 strain, at 50.0 µM, active compounds read high. The method in brief:
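Using mec2-1 yeast: add compound, measure growth, express inhibition versus vehicle-treated cultures.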

Assay [3] can be described thus: NCI Yeast Anticancer Drug Screen. Data for the sgs1 mgt1 strain (AID 161).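 Note: 0% = growth of cultures given vehicle only.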 The following applies: S. cerevisiae sgs1 mgt1 strain, at 50.0 µM, active compounds read high. The essentials:
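Yeast cells carrying a defined DNA-repair defect were exposed to test compounds. Growth inhibition was measured relative to vehicle-treated controls.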

Assay [4] is described as follows: NCI Yeast Anticancer Drug Screen. Data for the cln2 rad14 strain (AID 165).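 Note: 0% = growth equal to vehicle treated cultures.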 Conditions: S. cerevisiae cln2 rad14 strain, at 50.0 µM, active compounds read high. The essentials: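 Yeast strain cln2 rad14, bearing defects in cell cycle control and DNA repair, serves as the test system; values reflect growth inhibition compared with vehicle.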
A short description of assay [5]: NCI Yeast Anticancer Drug Screen. Data for the bub3 strain (AID 167). Conditions: S. cerevisiae bub3 mutant strain, at 50.0 µM, active compounds read high. The essentials:
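Screening used yeast with an engineered genetic alteration affecting cell cycle control. Compound-exposed cultures were compared with vehicle cultures, and reduced growth was taken as inhibition.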

Assay [6] in a line: NCI Yeast Anticancer Drug Screen. Data for the mlh1 rad18 strain (AID 175). Conditions: S. cerevisiae mlh1 rad18 strain growth inhibition; at 50.0 µM; active compounds read high. The method in brief: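 Steps: expose repair-defective yeast to compound; measure growth; express inhibition against vehicle-treated controls.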

Regarding `CC1(C)Oc2ccc3c(=O)c(-c4ccccc4)c(-c4ccccc4)oc3c2C1C(=O)O` (stereo not given), the growth inhibition in assay [1] was 12.5%; in assay [2], -1.35%; in assay [3] it was -17.6%; in assay [4], 12.8%; in assay [5] it was 0.25%; in assay [6] it was 10.8%.

Take `COc1ccccc1N/N=c1\c2nc3ccccc3nc1n(-c1ccccc1C)c(=S)n2-c1ccccn1`: the growth inhibition in assay [1] was 3.4%; in assay [2], 5.1%; in assay [3] it was 16.3%; in assay [4] it was -0.75%; in assay [5], 0.9%; in assay [6], 8.85%.

`CCOC(CCCl)c1ccccc1` (stereo not given): the growth inhibition is 2.45% in assay [1]; -12.4% in assay [2]; -39.5% in assay [3]; 7.85% in assay [4]; 11.1% in assay [5]; -10.3% in assay [6].

Turning to `O=C(NCN1CCOCC1)Nc1ccccc1`, the growth inhibition was 8% in assay [1]; 0.6% in assay [2]; -1.65% in assay [3]; -24.2% in assay [4]; -6.55% in assay [5]; 2.05% in assay [6].

For `Cc1c(Cl)cc(Cl)c(N)c1Cl`, the growth inhibition in assay [1] is -4.4%; in assay [2], -13.7%; in assay [3], -18%; in assay [4] it was -5.3%; in assay [5], -16.1%; in assay [6] it was -15.2%.

As to `O=C1C(Cl)C(c2cccc(O)c2)N1n1cnc2ccccc2c1=O` (stereo not given), the growth inhibition in assay [1] was -25.1%; in assay [2], -4.15%; in assay [3] it was -7.5%; in assay [4], -8%; in assay [5], -19.4%; in assay [6] it was -0.95%.

As for `O=C(O)CC(NC(=O)c1cnc2ccccc2n1)C(=O)O` (stereo not given), the growth inhibition was -3.65% in assay [1]; -9.85% in assay [2]; 4.3% in assay [3]; -17.1% in assay [4]; 12.7% in assay [5]; -1% in assay [6].

For `Brc1cc2c(cc1CC1CCCCO1)OCO2` (stereo not given), the growth inhibition in assay [1] is -6.5%; in assay [2] it was -17.1%; in assay [3], 1.4%; in assay [4], -61.9%; in assay [5], -4.9%; in assay [6], 0.85%.

On to `Cn1ccc2c(C(=O)c3ccccc3)cccc2c1=O`, for which the growth inhibition was 7.75% in assay [1]; -5.7% in assay [2]; -4.75% in assay [3]; 9.7% in assay [4]; 0.5% in assay [5]; -10.5% in assay [6].

In the case of `c1ccc(COC[C@H]2O[C@@H](c3ccccc3)C[C@@H](OCc3ccccc3)C2OCc2ccccc2)cc1` (stereo not given in full), the growth inhibition was -20.3% in assay [1]; -11.6% in assay [2]; -1.95% in assay [3]; -0.45% in assay [4]; -11.6% in assay [5]; 5.4% in assay [6].

For `Cc1cc(C)c(C#N)c(SC(C(=O)NC(C)(C)C)c2ccccc2)n1` (stereo not given), the growth inhibition was 2.25% in assay [1]; -16.8% in assay [2]; 8.75% in assay [3]; 18% in assay [4]; -8.15% in assay [5]; -14.3% in assay [6].

As for `COCCNC(=O)/C=C\C(=O)O`, the growth inhibition in assay [1] is 3.35%; in assay [2], -3.55%; in assay [3], -2.95%; in assay [4], -49.4%; in assay [5], 12.2%; in assay [6] it was -3.8%.

For the compound `Cc1ccc(NC(=S)N2CCCC2)cc1`, the growth inhibition in assay [1] is 5.9%; in assay [2], -12.9%; in assay [3] it was -18.8%; in assay [4] it was -94.2%; in assay [5], -13.4%; in assay [6], -0.7%.

For `OCCS`, the growth inhibition in assay [1] is -7.35%; in assay [2], 5.25%; in assay [3] it was -8.4%; in assay [4] it was -21.8%; in assay [5], -3.45%; in assay [6], -4.25%.

Regarding `O=C(Nc1cccc(Cl)c1)ON1C(=O)C2C(C1=O)C1(Cl)C(Cl)C(Cl)C2(Cl)C1(Cl)Cl` (stereo not given), the growth inhibition was 0.4% in assay [1]; 19.4% in assay [2]; -15.8% in assay [3]; -1.35% in assay [4]; -24% in assay [5]; -16.1% in assay [6].

As to `O=[N+]([O-])c1cc(/C=N/NS(=O)(=O)c2ccc(F)cc2)c(O)c([N+](=O)[O-])c1`, the growth inhibition in assay [1] is 10.2%; in assay [2], -11.2%; in assay [3] it was -14.6%; in assay [4], 3.65%; in assay [5], 0.35%; in assay [6] it was 9%.

Take `COc1cc2ccc1OCc1cccc(n1)COc1ccc(cc1OC)C=NCCNCCN=C2`: the growth inhibition in assay [1] is -4.6%; in assay [2], -22.8%; in assay [3], -14.9%; in assay [4], -21.8%; in assay [5], -17.3%; in assay [6], -17.4%.

`CCN(CC)/[N+]([O-])=N/O`: the growth inhibition in assay [1] is 26.6%; in assay [2] it was -14.8%; in assay [3] it was -2.35%; in assay [4], -0.6%; in assay [5], 15.8%; in assay [6] it was 16.1%.

As for `COC(=O)/C=C1/Nc2c(N)nc(N)nc2NC1=O`, the growth inhibition in assay [1] is 15.1%; in assay [2] it was 8.2%; in assay [3] it was 5.95%; in assay [4] it was -2.1%; in assay [5], -0.9%; in assay [6] it was 3.15%.

With `COc1cc2c(cc1O)C(=O)CCCC2`, the growth inhibition in assay [1] is -13.8%; in assay [2] it was 0.75%; in assay [3], -17.8%; in assay [4], -2.25%; in assay [5], 14.1%; in assay [6] it was 1.2%.

With `CC1c2c(cc(=O)n(Cc3ccccc3)c2O)C(=O)N1Cc1ccccc1` (stereo not given), the growth inhibition in assay [1] was -12.6%; in assay [2], 16.9%; in assay [3], 3.85%; in assay [4] it was 4.75%; in assay [5], -23.6%; in assay [6], 8.85%.

In the case of `COC(SC)(C(=O)O)c1cc(-c2c(Cl)cccc2Cl)no1` (stereo not given), the growth inhibition is -5.4% in assay [1]; -6.8% in assay [2]; -9.35% in assay [3]; -11.4% in assay [4]; 12.2% in assay [5]; -1% in assay [6].

For the compound `O=C(Nc1ccccc1)N1CC2(CN1)CNN(C(=O)Nc1ccccc1)C2`, the growth inhibition is -3.35% in assay [1]; -3.25% in assay [2]; 15.7% in assay [3]; -8% in assay [4]; -3.35% in assay [5]; -9.75% in assay [6].

For the compound `Cc1ccc(NC(=O)OCC2CC3C=CC2C3)cc1` (stereo not given), the growth inhibition was 95.5% (active) in assay [1]; 98.8% (active) in assay [2]; 99% (active) in assay [3]; 96.3% (active) in assay [4]; 95.2% (active) in assay [5]; 97.7% (active) in assay [6].

For the compound `Nc1ccc(F)cc1`, the growth inhibition in assay [1] is -22.1%; in assay [2], -1.5%; in assay [3], -15.4%; in assay [4], -19.6%; in assay [5], -3.05%; in assay [6] it was -31.9%.

As for `CC1OC2CC(O)C1(O)C1=C2C(O)=C(C(N)=O)C(=N)C1=O` (stereo not given), the growth inhibition in assay [1] is 12.3%; in assay [2], -15.6%; in assay [3], 19.4%; in assay [4] it was 6.8%; in assay [5], 5.35%; in assay [6], -21.4%.

As for `CCCNC=O`, the growth inhibition in assay [1] was -6.8%; in assay [2], -7.85%; in assay [3], -13.8%; in assay [4] it was -14.4%; in assay [5], -5.1%; in assay [6] it was -5%.

`COc1cc(CCNC(=O)CC(C)C)ccc1OCc1ccccc1`: the growth inhibition is -14.9% in assay [1]; -27% in assay [2]; 1.35% in assay [3]; -30.5% in assay [4]; -11.9% in assay [5]; -15.9% in assay [6].

Consider `Cc1ccc2[nH]c(=S)n(CCc3ccccc3)c(=O)c2c1`, for which the growth inhibition in assay [1] is -1.95%; in assay [2], -23%; in assay [3], 29.9%; in assay [4] it was 6.85%; in assay [5], 10.4%; in assay [6], 13.7%.

Take `CC(=O)N=Cc1ccccc1O`: the growth inhibition in assay [1] is -27.8%; in assay [2] it was -16%; in assay [3] it was -50.2%; in assay [4], -77.7%; in assay [5] it was -34.5%; in assay [6] it was -20.7%.
